Drawing on ChEMBL document CHEMBL1961873, “Compounds: GSK PKIS; Assays: Nanosyn kinase panel” (2012), this text covers inhibition for 13 compounds.

In experiment [1] the target is Casein kinase I isoform gamma-2 (Homo sapiens) (UniProt P78368). To be noted: at 1 µM.
Experiment [2] has as its target Casein kinase I isoform gamma-3 (Homo sapiens) (UniProt Q9Y6M4). Particulars: at 0.1 µM.
Experiment [3] has the same target. To be noted: at 1 µM.
In experiment [4] the target is Cyclin-dependent kinase 1 (Homo sapiens) (UniProt P06493). Particulars: at 0.1 µM.
Sequence of Cyclin-dependent kinase 1 (Homo sapiens) (P06493 whole entry, looked up): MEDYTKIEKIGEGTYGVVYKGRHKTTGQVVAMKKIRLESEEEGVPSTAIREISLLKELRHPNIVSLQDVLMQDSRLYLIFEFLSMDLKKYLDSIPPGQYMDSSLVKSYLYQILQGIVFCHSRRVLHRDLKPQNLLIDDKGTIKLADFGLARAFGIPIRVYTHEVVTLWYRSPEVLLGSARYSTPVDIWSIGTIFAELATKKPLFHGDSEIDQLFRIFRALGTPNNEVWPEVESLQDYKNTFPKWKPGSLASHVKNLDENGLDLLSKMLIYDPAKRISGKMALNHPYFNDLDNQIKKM
Experiment [5] shares this target. Particulars: at 1 µM.
Experiment [6] deals with Cyclin-dependent kinase 2 (Homo sapiens) (UniProt P24941). To be noted: at 0.1 µM.
Experiment [7] has the same target. Particulars: at 1 µM.
Experiment [8] has the same target. To be noted: at 0.1 µM. This is another data set of the same source.
Experiment [9] shares this target. To be noted: at 1 µM. This is another data set of the same source.
Experiment [10] has as its target T1, CDK3/Cyclin E (Homo sapiens) (UniProt P24864+Q00526). To be noted: at 0.1 µM.
For experiment [11], the target named is T1, CDK3/Cyclin E (Homo sapiens). Particulars: at 1 µM.
Experiment [12] has as its target Cyclin-dependent kinase 4 (Homo sapiens) (UniProt P11802). To be noted: at 0.1 µM.
Experiment [13] shares this target. Particulars: at 1 µM.
Experiment [14] addresses Cyclin-dependent kinase 5 (Homo sapiens) (UniProt Q00535). To be noted: at 0.1 µM.
Experiment [15] has the same target. To be noted: at 1 µM.
The target of experiment [16] is Cyclin-dependent kinase 6 (Homo sapiens) (UniProt Q00534). Particulars: at 0.1 µM.
Sequence of Cyclin-dependent kinase 6 (Homo sapiens) (Q00534 whole entry): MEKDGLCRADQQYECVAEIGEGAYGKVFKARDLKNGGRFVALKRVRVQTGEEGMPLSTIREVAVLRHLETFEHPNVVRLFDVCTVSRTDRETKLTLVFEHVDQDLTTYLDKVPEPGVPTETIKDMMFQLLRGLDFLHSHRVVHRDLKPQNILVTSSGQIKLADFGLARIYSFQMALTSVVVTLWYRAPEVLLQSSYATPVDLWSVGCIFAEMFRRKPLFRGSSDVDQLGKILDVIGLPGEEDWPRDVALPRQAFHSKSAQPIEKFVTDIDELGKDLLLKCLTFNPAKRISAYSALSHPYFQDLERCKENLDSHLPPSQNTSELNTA
For experiment [17] the target is unchanged. To be noted: at 1 µM.
The target in experiment [18] is Dual specificity protein kinase CLK2 (Homo sapiens) (UniProt P49760). To be noted: at 0.1 µM.
Sequence of Dual specificity protein kinase CLK2 (Homo sapiens) (P49760 whole entry, looked up): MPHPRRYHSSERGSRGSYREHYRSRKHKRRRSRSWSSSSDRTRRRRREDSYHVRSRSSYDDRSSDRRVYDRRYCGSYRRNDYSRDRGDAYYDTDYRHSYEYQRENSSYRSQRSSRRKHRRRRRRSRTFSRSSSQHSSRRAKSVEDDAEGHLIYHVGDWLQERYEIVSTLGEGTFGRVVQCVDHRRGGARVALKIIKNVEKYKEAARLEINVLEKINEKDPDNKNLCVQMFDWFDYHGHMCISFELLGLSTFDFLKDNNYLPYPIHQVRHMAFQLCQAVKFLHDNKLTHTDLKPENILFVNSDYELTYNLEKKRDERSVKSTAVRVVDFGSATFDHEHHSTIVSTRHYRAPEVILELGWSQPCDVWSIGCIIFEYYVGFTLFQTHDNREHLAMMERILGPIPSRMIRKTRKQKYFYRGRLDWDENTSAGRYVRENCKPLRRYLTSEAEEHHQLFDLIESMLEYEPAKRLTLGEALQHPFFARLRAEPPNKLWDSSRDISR
For experiment [19] the target is unchanged. Particulars: at 1 µM.
The target in experiment [20] is Dual specificity protein kinase CLK3 (Homo sapiens) (UniProt P49761). Particulars: at 0.1 µM.
Sequence of Dual specificity protein kinase CLK3 (Homo sapiens) (P49761 whole entry, looked up): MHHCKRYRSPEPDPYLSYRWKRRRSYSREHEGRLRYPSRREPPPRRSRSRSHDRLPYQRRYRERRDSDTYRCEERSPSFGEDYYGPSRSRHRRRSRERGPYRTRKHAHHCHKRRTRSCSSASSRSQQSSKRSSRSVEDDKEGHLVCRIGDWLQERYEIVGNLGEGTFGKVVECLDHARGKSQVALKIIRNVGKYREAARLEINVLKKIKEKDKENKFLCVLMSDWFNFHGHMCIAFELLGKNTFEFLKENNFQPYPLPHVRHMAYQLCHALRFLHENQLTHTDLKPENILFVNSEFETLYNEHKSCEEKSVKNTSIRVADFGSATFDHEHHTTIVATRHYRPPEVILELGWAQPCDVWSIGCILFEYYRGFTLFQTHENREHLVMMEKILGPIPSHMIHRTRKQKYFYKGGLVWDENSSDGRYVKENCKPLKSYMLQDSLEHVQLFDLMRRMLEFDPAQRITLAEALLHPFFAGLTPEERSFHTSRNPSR

Sequence of Cyclin-dependent kinase 4 (Homo sapiens) (P11802 whole entry): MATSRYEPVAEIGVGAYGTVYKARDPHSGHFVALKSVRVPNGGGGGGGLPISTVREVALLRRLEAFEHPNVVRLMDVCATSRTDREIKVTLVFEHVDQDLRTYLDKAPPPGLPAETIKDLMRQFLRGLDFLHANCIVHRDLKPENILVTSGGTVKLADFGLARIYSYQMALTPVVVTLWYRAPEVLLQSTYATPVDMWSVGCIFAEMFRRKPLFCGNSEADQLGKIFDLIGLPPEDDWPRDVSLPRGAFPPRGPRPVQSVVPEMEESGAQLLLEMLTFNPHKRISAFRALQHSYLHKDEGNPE
Sequence of Cyclin-dependent kinase 5 (Homo sapiens) (Q00535 whole entry, looked up): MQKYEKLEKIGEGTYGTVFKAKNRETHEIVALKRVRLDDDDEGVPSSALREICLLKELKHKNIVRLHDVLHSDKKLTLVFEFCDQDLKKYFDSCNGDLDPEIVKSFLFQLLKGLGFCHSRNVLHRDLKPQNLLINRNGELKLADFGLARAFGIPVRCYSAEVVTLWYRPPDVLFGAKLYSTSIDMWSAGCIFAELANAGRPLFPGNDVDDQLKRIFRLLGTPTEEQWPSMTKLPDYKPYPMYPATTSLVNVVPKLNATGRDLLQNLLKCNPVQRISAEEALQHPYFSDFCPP
T1 sequence (P24864 whole entry, looked up): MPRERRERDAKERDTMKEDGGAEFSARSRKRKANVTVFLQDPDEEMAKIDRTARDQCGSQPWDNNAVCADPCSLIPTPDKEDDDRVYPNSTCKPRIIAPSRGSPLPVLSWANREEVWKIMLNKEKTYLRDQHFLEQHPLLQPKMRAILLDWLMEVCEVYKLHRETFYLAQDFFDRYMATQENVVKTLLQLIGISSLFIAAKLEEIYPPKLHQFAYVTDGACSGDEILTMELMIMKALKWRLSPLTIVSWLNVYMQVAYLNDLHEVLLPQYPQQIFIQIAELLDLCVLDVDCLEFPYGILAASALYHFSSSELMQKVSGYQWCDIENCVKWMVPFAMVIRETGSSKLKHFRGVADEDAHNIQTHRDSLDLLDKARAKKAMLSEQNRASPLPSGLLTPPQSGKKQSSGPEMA
T1 sequence (Q00526 whole entry, looked up): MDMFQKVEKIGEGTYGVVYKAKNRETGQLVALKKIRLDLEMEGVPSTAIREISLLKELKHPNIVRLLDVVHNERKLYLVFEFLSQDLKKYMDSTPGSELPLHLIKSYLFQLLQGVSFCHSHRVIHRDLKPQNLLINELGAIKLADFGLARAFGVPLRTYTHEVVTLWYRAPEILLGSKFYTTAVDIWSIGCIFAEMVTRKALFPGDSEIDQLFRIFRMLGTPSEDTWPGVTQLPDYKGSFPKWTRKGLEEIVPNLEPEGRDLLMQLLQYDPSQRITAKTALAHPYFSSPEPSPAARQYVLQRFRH
Sequence of Casein kinase I isoform gamma-2 (Homo sapiens) (P78368 whole entry, looked up, canonical isoform): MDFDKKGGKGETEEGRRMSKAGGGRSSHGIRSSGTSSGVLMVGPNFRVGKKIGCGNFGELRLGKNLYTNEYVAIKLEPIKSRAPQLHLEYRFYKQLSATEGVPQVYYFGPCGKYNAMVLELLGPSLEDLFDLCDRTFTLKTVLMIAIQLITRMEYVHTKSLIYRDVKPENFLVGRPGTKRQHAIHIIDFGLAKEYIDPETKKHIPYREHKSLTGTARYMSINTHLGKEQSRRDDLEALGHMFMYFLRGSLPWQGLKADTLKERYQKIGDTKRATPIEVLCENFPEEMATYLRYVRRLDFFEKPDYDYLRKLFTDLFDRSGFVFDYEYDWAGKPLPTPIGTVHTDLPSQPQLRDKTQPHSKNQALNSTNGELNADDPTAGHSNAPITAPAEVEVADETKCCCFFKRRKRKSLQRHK
Sequence of Casein kinase I isoform gamma-3 (Homo sapiens) (Q9Y6M4 whole entry, looked up, canonical isoform): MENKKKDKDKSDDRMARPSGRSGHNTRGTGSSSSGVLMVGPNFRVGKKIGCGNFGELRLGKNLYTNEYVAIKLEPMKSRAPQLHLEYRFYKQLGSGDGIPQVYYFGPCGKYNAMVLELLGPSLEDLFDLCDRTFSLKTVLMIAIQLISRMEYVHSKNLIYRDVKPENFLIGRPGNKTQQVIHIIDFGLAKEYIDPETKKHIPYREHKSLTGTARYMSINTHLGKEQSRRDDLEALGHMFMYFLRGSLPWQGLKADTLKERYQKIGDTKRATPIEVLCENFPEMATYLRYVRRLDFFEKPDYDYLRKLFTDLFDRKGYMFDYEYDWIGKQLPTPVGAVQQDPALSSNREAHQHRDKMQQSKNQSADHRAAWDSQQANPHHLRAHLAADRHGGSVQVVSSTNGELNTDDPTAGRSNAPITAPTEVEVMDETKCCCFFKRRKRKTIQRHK

As to `Cc1ccc2c(-c3ccnc(Nc4cccc(C(F)(F)F)c4)n3)c(-c3ccccc3)nn2n1`, the inhibition in [1] was found to be 12%; in experiment [2] it was 4.25%; in experiment [3], 24.8%; in experiment [4], 3.78%; in [5], 3.79%; in experiment [6] it was 4.09%. In addition, the inhibition was 3.14% in experiment [7]; 2.95% in experiment [8]; 7.4% in experiment [9]; -1.21% in experiment [10]; -1.25% in experiment [11]; 4.12% in experiment [12]. Further, the inhibition in [13] was 7.65%; in experiment [14], 2.11%; in experiment [15], 4.09%; in experiment [16], -1.73%; in [17] it was 1.79%; in experiment [18], -0.15%. Also, the inhibition is 2.76% in experiment [19] and 0.65% in [20].
As for `c1ccc(Cc2nc3ccc(Nc4ncnc5ccccc45)cc3[nH]2)cc1`, the inhibition turned out to be 8.66% in experiment [1]; 3.41% in [2]; 5.53% in experiment [3]; 3.12% in experiment [4]; 4.29% in [5]; 2.89% in [6]. The inhibition in experiment [7] is 7.78%; in experiment [8], 6.18%; in experiment [9] it was 8.1%; in experiment [10] it was 4.46%; in [11] it was 1.71%; in [12] it was 4.29%. The inhibition is 5.27% in experiment [13]; 3.52% in experiment [14]; 5.74% in experiment [15]; 6.78% in experiment [16]; 8.79% in experiment [17]; 1.26% in experiment [18]. Besides, the inhibition in experiment [19] was found to be 2%; in experiment [20], 2.76%.
In the case of `Cc1cc(Cl)cc2c1NC(=O)C2=NNc1ccc(S(N)(=O)=O)cc1`, the inhibition in experiment [1] is 1.54%; in experiment [2], -0.43%; in [3], 0.95%; in [4], 1.08%; in [5], 1.91%; in [6], 1.27%. Besides, the inhibition is 2.22% in [7]; 1.42% in experiment [8]; 4.71% in [9]; 3.25% in experiment [10]; -0.36% in experiment [11]; 0.78% in experiment [12]. Besides, the inhibition was 3.56% in experiment [13]; 0.57% in experiment [14]; 2.28% in [15]; 2.2% in experiment [16]; 3.46% in [17]; 0.86% in [18]. For the same compound, the inhibition in experiment [19] is 2.34%; in [20], 0.9%.
As for `C[C@@H](Oc1cc(-n2cnc3ccc(OCC4CCN(C)CC4)cc32)sc1C(N)=O)c1ccccc1C(F)(F)F`, the inhibition in experiment [1] is -3.37%; in [2], -1.08%; in experiment [3], -3.59%; in experiment [4], 2.12%; in experiment [5], 3.02%; in experiment [6] it was -0.78%. The inhibition in experiment [7] is 2.52%; in experiment [8] it was -0.93%; in [9] it was 0.83%; in experiment [10], -1.54%; in [11] it was 0.6%; in [12] it was -1.73%. For the same compound, the inhibition in experiment [13] was 1%; in experiment [14], 0.01%; in [15] it was 3.08%; in experiment [16] it was -3.79%; in [17], -1.66%; in [18] it was 1.74%. The inhibition in [19] is 9.73%; in experiment [20] it was -0.19%.
On to `CN(C)C(=O)O[C@H]1CN[C@H](C#Cc2cc3ncnc(Nc4ccc(OCc5cccc(F)c5)c(Cl)c4)c3s2)C1`, for which the inhibition in experiment [1] is 1.66%; in experiment [2] it was 1.79%; in [3], 0.71%; in experiment [4] it was 0.08%; in experiment [5], -0.52%; in [6], 1.13%. Also, the inhibition in [7] was 1.7%; in experiment [8] it was 3.08%; in [9], 3.18%; in experiment [10], 0.39%; in experiment [11], -2.05%; in experiment [12], 1.82%. The inhibition in experiment [13] was 1.04%; in [14] it was 0.51%; in [15] it was 0.96%; in [16], 2.1%; in experiment [17], 4.47%; in experiment [18], -0.97%. Further, the inhibition worked out at 0.42% in experiment [19] and 1.51% in experiment [20].
As for `COc1cccc(-n2nc(C)c3c(N/N=C(\C)c4ccncc4)ncnc32)c1`, the inhibition in experiment [1] was 0.28%; in [2] it was -0.15%; in experiment [3], -0.59%; in [4], 0.65%; in experiment [5], 2.77%; in experiment [6], 1.78%. Further, the inhibition in [7] is 7.56%; in experiment [8], 1.09%; in experiment [9], 2.33%; in experiment [10], -0.92%; in [11] it was -0.83%; in experiment [12] it was 0.53%. Also, the inhibition in experiment [13] was 2.41%; in experiment [14], 0.97%; in experiment [15], 5.69%; in experiment [16], -2.27%; in experiment [17], 0.77%; in [18] it was -2.05%. The inhibition in experiment [19] is 0.8%; in experiment [20], -1.02%.
On to `COc1cccc(-n2ncc3c(N/N=C/c4ccc(S(C)(=O)=O)cc4)ncnc32)c1`, for which the inhibition in experiment [1] was -0.73%; in experiment [2], -4.22%; in [3], -2.43%; in experiment [4], 26.2%; in experiment [5] it was 64%; in experiment [6], 32.1%. Moreover, the inhibition in experiment [7] came to 68%; in [8], 7.18%; in experiment [9] it was 41.6%; in experiment [10] it was 4.38%; in experiment [11], 20.8%; in experiment [12] it was 0.01%. The inhibition in experiment [13] stood at 20.4%; in [14] it was 21%; in experiment [15], 59.2%; in experiment [16] it was 0.78%; in [17], 25.6%; in experiment [18], 8.7%. In addition, the inhibition is 18.4% in experiment [19] and -0.53% in [20].
For the compound `COc1cc2ncnc(Nc3ccc4c(cnn4Cc4ccccc4)c3)c2cc1OC`, the inhibition was 2.98% in [1]; 0.8% in experiment [2]; 1.75% in experiment [3]; 2.61% in [4]; 6.2% in experiment [5]; 4.41% in experiment [6]. Also, the inhibition is 2.68% in experiment [7]; 6.35% in experiment [8]; 7.13% in [9]; -0.7% in experiment [10]; -1.25% in experiment [11]; 1.5% in experiment [12]. The inhibition is 5.06% in [13]; 4.4% in [14]; 6.81% in experiment [15]; -3.86% in experiment [16]; -2.1% in [17]; -0.74% in [18]. Further, the inhibition in [19] is 0.84%; in experiment [20] it was 1.15%.
On to `O=C(Nc1ccc(Oc2ccc3[nH]c(NC(=O)c4ccco4)nc3c2)cc1)Nc1cc(C(F)(F)F)ccc1F`, for which the inhibition in [1] is -2.38%; in [2] it was -2.82%; in [3], -2.32%; in experiment [4], -5.04%; in [5] it was -3.69%; in experiment [6], -3.1%. The inhibition in experiment [7] is 3.18%; in [8], -4.34%; in [9] it was -4%; in experiment [10], -0.43%; in experiment [11], 0.77%; in experiment [12], -4.32%. For the same compound, the inhibition is -2.74% in experiment [13]; -4.37% in [14]; -4.57% in experiment [15]; -1.5% in [16]; -3.48% in experiment [17]; 0.35% in experiment [18]. In addition, the inhibition is 0.71% in experiment [19] and -3.23% in experiment [20].
With `NS(=O)(=O)c1cccc(-c2cc3ccncc3cc2OCc2ccccc2)c1`, the inhibition came out at 4.41% in experiment [1]; 4.33% in [2]; 2.71% in experiment [3]; 2.03% in [4]; 2.22% in experiment [5]; 1.1% in experiment [6]. Further, the inhibition in [7] came to 3.16%; in [8], 5.88%; in experiment [9], 6.78%; in experiment [10] it was 3.65%; in [11] it was 0.51%; in [12] it was 3.55%. Besides, the inhibition in experiment [13] is 6.33%; in experiment [14] it was 1.96%; in experiment [15], 3.2%; in [16], -1.23%; in experiment [17], 10.9%; in experiment [18], 1.16%. Besides, the inhibition in [19] amounted to 1.27%; in [20], 1.46%.
On to `ON=C1CCc2cc(-c3nc(C4CCNCC4)[nH]c3-c3ccncc3)ccc21`, for which the inhibition in experiment [1] is 1.04%; in [2] it was 1.01%; in experiment [3] it was 0.07%; in experiment [4], 0.23%; in experiment [5], 2.04%; in experiment [6], 0.63%. The inhibition is -0.53% in experiment [7]; 1.2% in [8]; 2.51% in experiment [9]; 2.27% in [10]; 0.13% in [11]; 0.69% in [12]. Besides, the inhibition in experiment [13] was 2.19%; in experiment [14], 0.57%; in [15] it was 1.42%; in [16], -5.1%; in experiment [17] it was -0.84%; in experiment [18] it was 2.05%. Also, the values for the inhibition in experiment [19] and in [20] were -0.07% and -0.6%, respectively.
As to `N#Cc1cccc(Nc2nccc(-c3cnn4ncccc34)n2)c1`, the inhibition in [1] is 41.4%; in experiment [2], 8.75%; in experiment [3], 43%; in [4] it was 83.8%; in experiment [5], 89.2%; in experiment [6], 89.8%. Further, the inhibition in experiment [7] is 121%; in [8], 82.3%; in [9] it was 87.2%; in [10], 76.7%; in [11] it was 99.9%; in experiment [12], 71%. Moreover, the inhibition in [13] amounted to 83.7%; in experiment [14], 80.3%; in [15], 87%; in experiment [16], 61.9%; in experiment [17], 84%; in experiment [18], 98.9%. The figures for the inhibition in experiment [19] and in experiment [20] were 96.9% and 56.7%, respectively.
As for `Oc1cccc(-c2nc(-c3ccccc3)[nH]c2-c2ccncc2)c1`, the inhibition in experiment [1] was 2.78%; in experiment [2], 2.62%; in [3], 2.68%; in [4] it was 0.66%; in [5] it was 2.64%; in experiment [6], 1.15%. The inhibition in [7] was -1.31%; in experiment [8], 5.08%; in experiment [9], 6.33%; in [10] it was 4.62%; in [11] it was -2%; in [12], 2.45%. For the same compound, the inhibition was 5.74% in experiment [13]; 0.71% in experiment [14]; 3.06% in experiment [15]; -1.44% in [16]; 6.21% in experiment [17]; 1.81% in experiment [18]. Besides, the inhibition is 4.52% in [19] and 1.66% in experiment [20].
